Experimental data: PubChem BioAssay (NCATS)
Records with an inconclusive call do not appear. The source made the active and inactive calls. Calls come from the whole dose curve; as a rule, active = well fitted inhibition curve with a large enough effect; inconclusive = small, poorly fitted or top-dose-only effect; inactive = flat fitted curve, though single readings scatter.

Tests used:
Test in all cases: qHTS profiling for inhibitors of Plasmodium falciparum proliferation (AID 504749); note: nearly all actives have a fitted effect of over 60% in size
Conditions in all cases: P. falciparum in erythrocytes, SYBR Green DNA, 72 h; series mostly up to 28.7 µM
3D7 = system: 3D7
How it was run: (§1)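 Fluorescence of SYBR Green-bound parasite DNA, read at 485/535 nm, served as the growth measure. Infected erythrocytes were cultured with compound 72 h; artemisinin (0.29 uM) and DMSO wells defined the normalization range.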

7G8 = system: 7G8
How it was run: as §1

C2A = system: C2A
How it was run: as §1

CP191 = system: CP191
How it was run: as §1

CP247 = system: CP247
How it was run: as §1

CP250 = system: CP250
How it was run: as §1

CP256 = system: CP256
How it was run: as §1

CP260 = system: CP260
How it was run: as §1

CP335 = system: CP335
How it was run: as §1

DIV17 = system: DIV17
How it was run: as §1

P94_40 = system: P94_40
How it was run: as §1

TAB113 = system: TAB113
How it was run: as §1

TAB165 = system: TAB165
How it was run: as §1

ATS95 = system: ATS95
How it was run: as §1

CP266 = system: CP266
How it was run: as §1

CP297 = system: CP297
How it was run: as §1

GB4 = system: GB4
How it was run: as §1

P93_24 = system: P93_24
How it was run: as §1

PAD = system: PAD
How it was run: as §1

PC26 = system: PC26
How it was run: as §1

Measured: Potency
Potency is the fitted concentration of half-maximal effect.

N#C/C(=C1/SCC(c2ccccc2Cl)S1)n1ccnc1 (configuration not stated)
inactive: 3D7 | C2A | CP191 | CP247 | CP250 | CP256 | CP260 | CP335 | DIV17 | P94_40 | TAB113
active: 7G8 10 µM | TAB165 12.6 µM

NC(CSSCC(N)C(=O)O)C(=O)O (configuration not stated)
inactive: 3D7 | 7G8 | ATS95 | C2A | CP191 | CP247 | CP250 | CP256 | CP260 | CP266 | CP297 | CP335 | DIV17 | GB4 | P93_24 | P94_40 | PAD | PC26 | TAB113 | TAB165

Nc1nc(/C(=C/CC(=O)O)C(=O)NC2C(=O)N3C(C(=O)O)=CCSC23)cs1 (configuration not stated)
inactive: 3D7 | 7G8 | ATS95 | C2A | CP191 | CP247 | CP250 | CP256 | CP260 | CP266 | CP297 | CP335 | DIV17 | GB4 | P93_24 | P94_40 | PAD | PC26 | TAB113 | TAB165

Cn1cc(C(=O)[C@@H]2CCc3[nH]cnc3C2)c2ccccc21
inactive: 3D7 | ATS95 | C2A | CP191 | CP247 | CP250 | CP256 | CP260 | CP266 | CP297 | CP335 | DIV17 | GB4 | P93_24 | P94_40 | PAD | PC26 | TAB113 | TAB165

C[C@]12CC[C@@H]3c4ccc(O)cc4CC[C@H]3[C@@H]1CCC2OC(=O)CCC1CCCC1 (some centres not stated)
active: 7G8 10 µM
inactive: ATS95 | C2A | CP191 | CP247 | CP250 | CP256 | CP260 | CP266 | CP297 | DIV17 | GB4 | P94_40 | PC26 | TAB113 | TAB165

C=C1NC(=O)c2cc(CN(C)c3ccc(C(=O)N[C@@H](CCC(=O)O)C(=O)O)s3)ccc2N1
inactive: 3D7 | 7G8 | ATS95 | C2A | CP191 | CP247 | CP250 | CP256 | CP260 | CP266 | CP335 | DIV17 | P94_40 | TAB113 | TAB165

C[C@@H](O)[C@@H]1C(=O)N2C(C(=O)O)=C([C@H]3CCCO3)S[C@H]12
inactive: 3D7 | 7G8 | ATS95 | C2A | CP191 | CP247 | CP250 | CP256 | CP260 | CP266 | CP297 | CP335 | DIV17 | GB4 | P93_24 | P94_40 | PAD | PC26 | TAB113 | TAB165

CC1OC(OC2C(O)CC(OC3C(O)CC(OC4CCC5(C)C(CCC6C5CCC5(C)C(C7=CC(=O)OC7)CCC65O)C4)OC3C)OC2C)CC(O)C1O (configuration not stated)
active: 7G8 12.6 µM
inactive: C2A | CP191 | CP247 | CP250 | CP256 | CP260 | CP266 | CP297 | P93_24 | P94_40 | PAD | TAB113 | TAB165
